Results reported in PubChem BioAssay (NCATS).
Several values for one entry are separate records, joined by “and”; a condition that tells them apart may be missing. Equal values may be shown once. Records with an inconclusive call do not appear. Activity calls are given as the source filed them. Unless noted, the call rests on the fitted dose curve; in most records, active means well fitted curve in the direction sought with a large enough effect; inconclusive means small, poorly fitted or top-dose-only effect, or another doubt; inactive means no such curve, though single readings can be large; an effect the other way counts as inactive or inconclusive.

Tests used:
[1] = qHTS to identify inhibitors of the type 1 interferon - major histocompatibility complex class I in skeletal muscle: primary screen against the NCATS Mechanism Interrogation Plate v5.0 (MIPE) Libary (AID 1347411); further: nearly all actives have a fitted effect of over 65% in size; further: potency means the concentration at half of the fitted maximal effect
Method in brief: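 IFN-beta-driven (4 ng/ml) HLA-B-HiBit expression in CRISPR-tagged C25cl48 myoblasts; compounds 11-pt, 1:3, max 46 uM, 24 hr exposure; lytic NanoLuc complementation luminescence.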

[2] = Primary qHTS for inhibitors of nuclear receptor binding SET domain protein 2 (NSD2) in an isogenic RCH-ACV NSD2 p.E1099K mutant (9B) (AID 1645876); further: nearly all actives have a fitted effect of over 70% in size; further: potency means the concentration at half of the fitted maximal effect
[3] = Primary qHTS for inhibitors of nuclear receptor binding SET domain protein 2 (NSD2) in an RCH-ACV wild type WT cells (2C) (AID 1645877); further: nearly all actives have a fitted effect of over 70% in size; further: potency means the concentration at half of the fitted maximal effect
[4] = target: Glutathione peroxidase 1 (Homo sapiens) (UniProt P07203); assay: Primary qHTS Assay for Inhibitors of Recombinant Selenoprotein Glutathione Peroxidase 1 (GPX1) (AID 1845191); further: nearly all actives have a fitted effect of over 65% in size
Method in brief: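 NADPH consumption tracked by fluorescence at 340/450 nm between t=0 and t=15 min, room temperature. Final mix: 10 nM GPX1, 100 nM glutathione reductase, 1 mM GSH, 0.5 mM NADPH, 0.5 mM cumene hydroperoxide, 0.01% BSA; 30 min compound–enzyme preincubation.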

[5] = qHTS drug screen for cell cycle checkpoint inhibitors in PARPi-resistant BRCA-mutant ovarian cancer cell lines. (AID 1963452; calls by dose curve); conditions: PEO1/OlaR viability, CellTiter-Glo luminescence, 96 h, stronger effect = lower value
Method in brief: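 PEO1, PEO4 and PEO1/OlaR ovarian cancer cells, 600 per well, exposed 96 h at 37C to a dilution series. Viability read by CellTiter-Glo luminescence, normalized to DMSO and empty wells; activity summarized as Z-AUC.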

[6] = target: Phospholipid hydroperoxide glutathione peroxidase GPX4 (Homo sapiens) (UniProt P36969); assay: Primary qHTS Assay for Inhibitors of Recombinant Selenoprotein Glutathione Peroxidase 4 (GPX4) (AID 1845192); conditions: outcome: dose series up to 50 µM unless noted; further: nearly all actives have a fitted effect of over 65% in size
Method in brief: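 NADPH consumption followed by fluorescence at 340/450 nm, t=0 and after 15 min at room temperature. Reaction started with cumene hydroperoxide (0.5 mM final) after 30 min compound–GPX4 preincubation; final 200 nM GPX4, 100 nM GR, 1 mM GSH, 0.5 mM NADPH.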

[7] = measured here: PEO1 parental Z-AUC

Sequence of Glutathione peroxidase 1 (Homo sapiens) (P07203 whole entry, looked up): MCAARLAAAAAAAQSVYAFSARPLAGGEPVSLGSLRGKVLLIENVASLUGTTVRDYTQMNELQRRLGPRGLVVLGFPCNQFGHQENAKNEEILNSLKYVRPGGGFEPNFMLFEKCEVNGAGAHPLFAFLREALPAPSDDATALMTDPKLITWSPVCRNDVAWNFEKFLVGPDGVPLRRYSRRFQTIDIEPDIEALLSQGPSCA
Sequence of Phospholipid hydroperoxide glutathione peroxidase GPX4 (Homo sapiens) (P36969 whole entry, looked up): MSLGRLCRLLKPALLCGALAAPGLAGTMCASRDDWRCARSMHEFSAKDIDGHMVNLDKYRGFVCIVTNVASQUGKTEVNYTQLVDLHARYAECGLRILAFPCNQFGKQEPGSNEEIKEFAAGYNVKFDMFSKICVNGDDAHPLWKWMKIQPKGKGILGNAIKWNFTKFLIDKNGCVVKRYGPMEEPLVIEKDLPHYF

Q: What does the source list for `O=C(O)c1ccccc1-c1ccc(/C=c2\sc3nc4cc(Br)cnc4n3c2=O)o1`?
A: Potency [1]: inactive; Potency [2]: inactive; Potency [3]: inactive; Potency [4]: inactive; Z-AUC [5]: -0.492 (inactive); Z-AUC [5, 7]: -0.865; Z-AUC ([5]; measured here: PEO4 Z-AUC): -0.895

Q: Which results are given for `O=C1Cc2cc(C(=O)NC3C[C@H]4CC[C@@H](C3)N4S(=O)(=O)CC3CCN(CCCC(F)(F)F)CC3)c(Cl)cc2N1` (some centres not stated)?
A: Potency [1]: inactive; Potency [2]: inactive; Potency [3]: inactive; Potency [6]: inactive; Z-AUC [5]: -0.571 (inactive); Z-AUC [5, 7]: -0.873; Z-AUC ([5]; measured here: PEO4 Z-AUC): -0.957

Q: With `O=C(O)CCNc1cc(N2CCc3ccccc3CC2)nc(-c2cccnc2)n1` as the compound, how does the Potency [1] read?
A: Its Potency is “inactive”.

Q: What about the Potency [2] of the same compound?
A: The Potency was “inactive”.

Q: And the Potency [3]?
A: The Potency was “inactive”.

Q: And the Potency [4]?
A: The Potency was “inactive”.

Q: What about the Z-AUC [5] of the same compound?
A: The Z-AUC was 1.21 (inactive).

Q: And the Z-AUC [5, 7]?
A: The Z-AUC was 0.839.

Q: What about the Z-AUC ([5]; measured here: PEO4 Z-AUC) of the same compound?
A: The Z-AUC was 0.897.

Q: What does the source list for `Cc1ccc(S(=O)(=O)Nc2cc(-c3ccc(C#N)s3)ccc2C)cc1`?
A: Potency [1]: inactive; Potency [2]: 0.0468 µM (active); Potency [3]: 0.0417 µM (active); Potency [6]: inactive; Z-AUC [5]: -2.2 (inactive); Z-AUC [5, 7]: -2.3; Z-AUC ([5]; measured here: PEO4 Z-AUC): -2.13

Q: What does the source list for `C[C@H](NC(=O)[C@H]1NCC[C@@H]1O)c1ccc(-c2noc(CCC3CCCC3)n2)cc1`?
A: Potency [1]: inactive; Potency [2]: inactive; Potency [3]: inactive; Z-AUC [5]: 0.833 (inactive); Z-AUC [5, 7]: 0.65; Z-AUC ([5]; measured here: PEO4 Z-AUC): 0.666

Q: What does the source list for `CN[C@@H](C)C(=O)N[C@H](C(=O)N1CCC[C@H]1C(=O)Nc1sc(-c2ncco2)nc1-c1ccccc1)C1CCCCC1`?
A: Potency [1]: inactive; Potency [2]: inactive; Potency [3]: inactive; Potency [4]: inactive; Z-AUC [5]: 1.87 (inactive); Z-AUC [5, 7]: 0.246; Z-AUC ([5]; measured here: PEO4 Z-AUC): 0.302

Q: Which results are given for `CONC(=O)Nc1ccc(-c2sc3c(c2CN(C)Cc2ccccc2)c(=O)n(-c2ccccc2)c(=O)n3Cc2c(F)cccc2F)cc1`?
A: Potency [1]: inactive; Potency [2]: inactive; Potency [3]: inactive; Potency [4]: inactive; Z-AUC [5]: -0.608 (inactive); Z-AUC [5, 7]: -0.886; Z-AUC ([5]; measured here: PEO4 Z-AUC): -0.917

Q: For `Cc1cc(C)cc(Oc2ccc(CNC(=O)[C@H](C)N)cc2C)c1`, which Potency [1] is on record?
A: The Potency was “inactive”.

Q: What about the Potency [2] of the same compound?
A: Its Potency is 18.6 µM (active).

Q: What about the Potency [3] of the same compound?
A: The Potency was 18.6 µM (active).

Q: And the Potency [6]?
A: The Potency was “inactive”.

Q: And the Z-AUC [5]?
A: Its Z-AUC is 1.6 (inactive).

Q: And the Z-AUC [5, 7]?
A: Its Z-AUC is 1.04.

Q: And the Z-AUC ([5]; measured here: PEO4 Z-AUC)?
A: The Z-AUC was 1.3.

Q: What does the source list for `CNC(=O)Cn1cc(-c2ccc3c(c2)C(F)CC32NC(=O)N(CC(=O)N(Cc3ccc(F)cc3)[C@@H](C)C(F)(F)F)C2=O)cn1` (some centres not stated)?
A: Potency [1]: inactive; Potency [2]: 0.0525 µM (active); Potency [3]: 0.0661 µM (active); Potency [6]: inactive; Z-AUC [5]: 0.811 (inactive) and 1.3 (inactive); Z-AUC [5, 7]: 0.434 and 1.73; Z-AUC ([5]; measured here: PEO4 Z-AUC): 0.0101 and 0.997

Q: What does the source list for `CC(C)(O)c1coc(S(=O)(=O)NC(=O)Nc2c3c(cc4c2CCC4)CCC3)c1`?
A: Potency [1]: inactive; Potency [2]: inactive; Potency [3]: inactive; Z-AUC [5]: -0.755 (inactive); Z-AUC [5, 7]: -0.798; Z-AUC ([5]; measured here: PEO4 Z-AUC): -1

Q: Which Potency [1] does the source give for `Cc1c(F)cccc1NC(=O)Nc1ccc(Cl)c(S(=O)(=O)[C@H]2CCCNC2)c1O` here?
A: Its Potency is “inactive”.

Q: And the Potency [2]?
A: Its Potency is “inactive”.

Q: And the Potency [3]?
A: Its Potency is “inactive”.

Q: And the Potency [6]?
A: Its Potency is “inactive”.

Q: What about the Z-AUC [5] of the same compound?
A: The Z-AUC was 1.68 (inactive).

Q: And the Z-AUC [5, 7]?
A: Its Z-AUC is 1.25.

Q: And the Z-AUC ([5]; measured here: PEO4 Z-AUC)?
A: The Z-AUC was 1.41.

Q: With `O=C(O)C[C@H]1CCc2c1[nH]c1ccc(OCc3ccc(C4CCCC4)c(C(F)(F)F)c3)cc21` as the compound, how does the Potency [1] read?
A: Its Potency is “inactive”.

Q: What about the Potency [2] of the same compound?
A: The Potency was “inactive”.

Q: What about the Potency [3] of the same compound?
A: The Potency was “inactive”.

Q: What about the Z-AUC [5] of the same compound?
A: Its Z-AUC is 1.56 (inactive).

Q: And the Z-AUC [5, 7]?
A: Its Z-AUC is 0.981.

Q: What about the Z-AUC ([5]; measured here: PEO4 Z-AUC) of the same compound?
A: The Z-AUC was 0.948.

Q: Which Potency [1] does the source give for `CC1(N)CCN(c2cccnc2NC(=O)c2nc(-c3ncccc3C(F)(F)F)cnc2N)CC1` here?
A: Its Potency is “inactive”.

Q: What about the Potency [2] of the same compound?
A: The Potency was 16.6 µM (active).

Q: What about the Potency [3] of the same compound?
A: The Potency was 20.9 µM (active).

Q: What about the Potency [6] of the same compound?
A: The Potency was “inactive”.

Q: What about the Z-AUC [5] of the same compound?
A: Its Z-AUC is 0.421 (inactive).

Q: What about the Z-AUC [5, 7] of the same compound?
A: The Z-AUC was -0.000608.

Q: What about the Z-AUC ([5]; measured here: PEO4 Z-AUC) of the same compound?
A: The Z-AUC was 0.765.

Q: Which results are given for `O=C(CCCCCCC(=O)N/N=C/c1ccc(N(c2ccccc2)c2ccccc2)cc1)NO`?
A: Potency [1]: 18.6 µM (active); Potency [2]: 1.18 µM (active); Potency [3]: 1.48 µM (active); Z-AUC [5]: 1.09 (inactive); Z-AUC [5, 7]: 0.912; Z-AUC ([5]; measured here: PEO4 Z-AUC): 0.729

Q: What does the source list for `CC(C)Oc1ccc(-c2nc(-c3cccc4c3CC[C@@H]4NCCO)no2)cc1C#N`?
A: Potency [1]: inactive; Potency [2]: 14.8 µM (active); Potency [3]: 18.6 µM (active); Potency [4]: inactive; Z-AUC [5]: -0.0463 (inactive); Z-AUC [5, 7]: 0.729; Z-AUC ([5]; measured here: PEO4 Z-AUC): 1.1

Q: For `CC(C)n1cc(-c2ccc3c(c2)N(C)CC3)c2c(NS(=O)(=O)c3ccn(C)n3)ccnc21`, which Potency [1] is on record?
A: Its Potency is “inactive”.

Q: What about the Potency [2] of the same compound?
A: The Potency was “inactive”.

Q: What about the Potency [3] of the same compound?
A: The Potency was “inactive”.

Q: And the Potency [4]?
A: Its Potency is “inactive”.

Q: And the Z-AUC [5]?
A: Its Z-AUC is 1.52 (inactive).

Q: What about the Z-AUC [5, 7] of the same compound?
A: The Z-AUC was 0.948.

Q: What about the Z-AUC ([5]; measured here: PEO4 Z-AUC) of the same compound?
A: Its Z-AUC is 0.671.

Q: What does the source list for `CCN(CC)C(=O)Cc1csc(NS(=O)(=O)c2cccc(Cl)c2C)n1`?
A: Potency [1]: inactive; Potency [2]: inactive; Potency [3]: inactive; Potency [4]: inactive; Z-AUC [5]: 0.874 (inactive); Z-AUC [5, 7]: 0.835; Z-AUC ([5]; measured here: PEO4 Z-AUC): 0.952

Q: Which Potency [1] does the source give for `C[C@@H]1CC(=O)Nc2cccc(-c3ccc4c(c3)c(-c3cnn(C)c3)nn4C)c2N1` here?
A: Its Potency is “inactive”.

Q: What about the Potency [2] of the same compound?
A: Its Potency is 0.742 µM (active).

Q: And the Potency [3]?
A: The Potency was 0.662 µM (active).

Q: What about the Potency [4] of the same compound?
A: The Potency was “inactive”.

Q: What about the Z-AUC [5] of the same compound?
A: The Z-AUC was 1.34 (inactive).

Q: What about the Z-AUC [5, 7] of the same compound?
A: The Z-AUC was 1.02.

Q: What about the Z-AUC ([5]; measured here: PEO4 Z-AUC) of the same compound?
A: Its Z-AUC is 1.12.

Q: For `Nc1n[n+]([O-])c2ccccc2[n+]1[O-]`, which Potency [1] is on record?
A: The Potency was “inactive”.

Q: What about the Potency [2] of the same compound?
A: Its Potency is 18.6 µM (active).

Q: What about the Potency [3] of the same compound?
A: Its Potency is 10.5 µM (active).

Q: And the Potency [6]?
A: The Potency was “inactive”.

Q: And the Z-AUC [5]?
A: The Z-AUC was -0.469 (inactive).

Q: And the Z-AUC [5, 7]?
A: The Z-AUC was -1.12.

Q: And the Z-AUC ([5]; measured here: PEO4 Z-AUC)?
A: Its Z-AUC is -1.08.

Q: What does the source list for `COC(=O)/C=C/C(=O)OC`?
A: Potency [1]: inactive; Potency [2]: inactive; Potency [3]: inactive; Potency [4]: inactive; Z-AUC [5]: -0.0504 (inactive); Z-AUC [5, 7]: 0.852; Z-AUC ([5]; measured here: PEO4 Z-AUC): 0.675

Q: Which Potency [1] does the source give for `O=c1c(-c2ccc(O)cc2)coc2c([C@@H]3O[C@H](CO)[C@@H](O)[C@H](O)[C@H]3O)c(O)ccc12` here?
A: The Potency was “inactive”.

Q: What about the Potency [2] of the same compound?
A: The Potency was “inactive”.

Q: And the Potency [3]?
A: The Potency was “inactive”.

Q: What about the Z-AUC [5] of the same compound?
A: The Z-AUC was 1.23 (inactive).

Q: And the Z-AUC [5, 7]?
A: Its Z-AUC is 1.96.

Q: And the Z-AUC ([5]; measured here: PEO4 Z-AUC)?
A: Its Z-AUC is 1.37.
